ChEMBL document CHEMBL3433997, “St. Jude Leishmania screening dataset” (2016)

These compounds were tested against Solute carrier family 2, facilitated glucose transporter member 1 (Homo sapiens) (UniProt P11166) (assay: ST_JUDE_LEISH: Cytotoxicity at 2uM final concentration against transgenic Leishmania Mexicana promastigotes LmGLUT1 that are glucose transport deficient and complemented with the human glucose transporter GLUT1. Activity is measured by DNA content using SYBR green in vitro).
Type: functional

Chain of Solute carrier family 2, facilitated glucose transporter member 1 (Homo sapiens) (P11166 whole entry): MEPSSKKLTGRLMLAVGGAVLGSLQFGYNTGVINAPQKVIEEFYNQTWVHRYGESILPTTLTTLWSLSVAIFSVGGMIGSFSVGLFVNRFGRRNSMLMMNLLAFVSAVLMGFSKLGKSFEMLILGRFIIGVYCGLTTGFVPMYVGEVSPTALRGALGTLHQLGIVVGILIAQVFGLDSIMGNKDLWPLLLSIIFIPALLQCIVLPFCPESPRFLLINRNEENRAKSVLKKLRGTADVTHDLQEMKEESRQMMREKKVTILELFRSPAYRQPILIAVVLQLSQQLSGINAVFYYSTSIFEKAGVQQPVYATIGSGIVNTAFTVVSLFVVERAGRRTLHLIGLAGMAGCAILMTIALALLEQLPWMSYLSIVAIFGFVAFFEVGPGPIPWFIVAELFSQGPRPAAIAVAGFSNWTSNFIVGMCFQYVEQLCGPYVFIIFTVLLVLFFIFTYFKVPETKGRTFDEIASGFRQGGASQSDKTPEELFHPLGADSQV

Going from `O=C(Nc1ccc(Cl)c(Cl)c1)N1CCc2cc3nccc(N4CCN5CCC[C@H]5C4)c3cc21` to `CN1CCN(c2ccnc3ccc(NC(=O)Nc4ccccc4Br)cc23)CC1`, the inhibition falls from 3.24% to -3.53%.

First: CC(=O)c1c[nH]c(C(=O)Nc2ccc(-c3cn4ccccc4n3)cc2)c1
Second: COc1ccc(C(=O)Nc2ccc(-c3nc4cc(C)ccc4[nH]3)cc2)cc1OC
The inhibition of the first is higher: 11.8% for the first, 3.99% for the second.

Going from `C=CCc1cc(Cc2cnc(N)nc2N)cc(CCC)c1O` to `Nc1nc(N)c2c(CCc3ccc4ccccc4c3)cccc2n1`, the inhibition rises from -0.63% to 3.27%.

Compared with `CCOC(=O)NC1=NC(C)(C)N(OCc2cccc3c2ccc2ccccc23)C(NC(=O)OCC)=N1`, `CC1CCC2(CC1)N=C(N)N=C(N)N2OCc1cc2ccccc2c2ccccc12` (stereo unspecified) is lower in inhibition: 10.7% for the first, 3.83% for the second.

Going from `Clc1ccc(C2CCN(CCCOc3ccc4c(c3)CCNCC4)CC2)cc1` to `O=C(Nc1cccc(F)c1)NC1CCN(c2ccnc3cc(Cl)ccc23)CC1`, the inhibition falls from 56.8% to 2.51%.

Compared with `CCCC(CNCc1cccc(OC(F)(F)C(F)F)c1)CNc1cc(=O)c2ccccc2[nH]1` (stereo unspecified), `CCOc1c(Br)cc(Cl)cc1CNCCCNc1nc2ccccc2[nH]1` is higher in inhibition: -0.75% for the first, 1.77% for the second.

First: O=C1COC2(CN1C1CCN(Cc3ccc(O)cc3Cl)C1)c1ccccc1-c1ccccc12 (stereo unspecified)
Second: CS(=O)(=O)N1CC2(CCN(CCC(NC(=O)Nc3ccccc3)c3ccc(Cl)c(Cl)c3)CC2)c2ccccc21 (stereo unspecified)
The inhibition of the first is lower: 2.42% for the first, 3.59% for the second.

Compared with `COc1ccc(OC)c(-c2cccc(-c3cccc(NC(=O)c4ccc([N+](=O)[O-])o4)c3)n2)c1`, `CCCOc1ccc(C(F)(F)F)cc1NC(=O)c1nc2nc(C)cc(C)n2n1` is lower in inhibition: 6.43% for the first, 6.01% for the second.
